# Laboratory results from PubChem BioAssay (NCATS).
# Records with an inconclusive call do not appear. Calls of active or inactive are those of the source. The call rests on the fitted dose curve; tested in HEK293 reporter line.
# Test: qHTS for Inhibitors of the Functional Ribonucleoprotein Complex (vRNP) of Lassa (LASV) Arenavirus: Viability assay - alamar blue signal for LASV Primary Screen (AID 1347083); further: nearly all actives have a fitted effect of over 80% in size
# Conditions: cell viability, alamar blue fluorescence (LASV minigenome counter-screen); series mostly up to 57.5 µM; activity change, negative = reduced viability: at the top concentration
# On the % scale 0 is the no-effect control and ±100 the full control effect; potency means the concentration at half of the fitted maximal effect.
Structure (SMILES),"activity change, negative = reduced viability",Potency
COC(=O)Nc1ccc(-c2nc(N3CCOCC3)c3cnn(C4CCN(C(=O)OC)CC4)c3n2)cc1,-134% (inactive),
Cc1cn2c(-c3cn[nH]c3)cnc2c(Nc2ccc(C(=O)N3CCNCC3)cc2F)n1,,3.85 µM (active)
Cc1cccc(Nc2nc(N[C@@H]3CCCC[C@H]3N)ncc2C(N)=O)c1,,4.85 µM (active)
CO[C@@H]1[C@H](N(C)C(=O)c2ccccc2)C[C@H]2O[C@]1(C)n1c3ccccc3c3c4c(c5c6ccccc6n2c5c31)C(=O)NC4,,3.06 µM (active)
COc1ccccc1[C@H](c1cccc2ccccc12)[C@@](C)(C#N)C(=O)N1CCC(c2cccc(C(F)(F)F)c2)CC1,,21.7 µM (active)
Cc1cc2c(F)c(Oc3ncnn4cc(OC[C@@H](C)O)c(C)c34)ccc2[nH]1,,24.3 µM (active)
COc1cccc2cc(-c3nc(C4CCC(C(=O)O)CC4)n4ncnc(N)c34)[nH]c12 (stereo unspecified),,0.611 µM (active)
O=C(Nc1ccc(Oc2ccc(Cl)cc2)c(Cl)c1)c1cc(I)cc(I)c1O,9.57% (inactive),
O=C(C=Cc1cccc(S(=O)(=O)Nc2ccccc2)c1)NO,,25 µM (active)
CCCCN1CCC(CNC(=O)c2c3n(c4ccccc24)CCCO3)CC1,,17.2 µM (active)
CCN1CCN(CC(=O)Nc2ccc(-c3cccc4c(=O)cc(N5CCOCC5)oc34)c3sc4ccccc4c23)CC1,,0.544 µM (active)
COc1cc2ncn(-c3cc(OCc4ccccc4C(F)(F)F)c(C(N)=O)s3)c2cc1OC,,1.72 µM (active)
CN[C@@H](C)C(=O)N[C@H]1CCCC[C@H]2CC[C@@H](C(=O)N[C@@H](c3ccccc3)c3cn(CCCCc4ccc(CCCCn5cc([C@@H](NC(=O)[C@@H]6CC[C@@H]7CCCC[C@H](NC(=O)[C@H](C)NC)C(=O)N76)c6ccccc6)nn5)cc4)nn3)N2C1=O,,19.3 µM (active)
COc1cc2nc(N3CCCN(C)CC3)nc(NC3CCN(Cc4ccccc4)CC3)c2cc1OC,,0.611 µM (active)
NC(=O)c1ccc(-c2nc(-c3ccc4c(c3)OCCO4)c(-c3ccccn3)[nH]2)cc1,,21.7 µM (active)
O=C(NCCCNc1nc(Nc2cccc(NC(=O)N3CCCC3)c2)ncc1I)c1cccs1,,3.85 µM (active)
OCCn1cc(-c2ccc3c(c2)CCC3=NO)c(-c2ccncc2)n1,,10.9 µM (active)
COc1cc2nccc(Oc3ccc(NC(=O)C4(C(=O)Nc5ccc(F)cc5)CC4)cc3)c2cc1OC,,27.3 µM (active)
CC(C)[C@H](CO)Nc1nc(Nc2ccc(C(=O)O)c(Cl)c2)c2ncn(C(C)C)c2n1,,0.217 µM (active)
Cc1nc(N)sc1-c1ccnc(Nc2ccc(N3CCOCC3)cc2)n1,,7.69 µM (active)
COc1ccc2c3n(c(=NC(=O)c4cccnc4)nc2c1OC)CCN3,,1.53 µM (active)
